In PubChem BioAssay (Tox21):
Results filed as inconclusive are left out. Entries that show only a call come without a potency. Calls of active or inactive are those of the source. Calls follow the shape of the dose curve; as a rule, active = well fitted cell-killing curve with a large enough effect in the repeat runs; inconclusive = weak or mixed curves; inactive = flat fitted curve, though single readings scatter.

test: qHTS assay to identify small molecule antagonists of the estrogen receptor beta (ER-beta) signaling pathway - cell viability counter screen (AID 1259382); settings: ER-beta-UAS-bla HEK293T viability, CellTiter-Glo luminescence, 16 h; series mostly up to 92.4 µM; also: nearly all actives have a fitted effect of over 55% in size
From the text: U.S. Tox21 Program National Center for Advancing Translational Sciences [NCATS] NIH Chemical Genomics Center [NCGC] U.S. Environmental Protection Agency [EPA] National Institutes of Environmental Health Sciences [NIEHS] National Toxicology Program [NTP] U.S. Food and Drug Administration [FDA] Tox21 Assay Overview: Estrogen receptor (ER), a nuclear hormone receptor, plays an important role in development, metabolic homeostasis and reproduction. Two subtypes of ER, ER-alpha and ER-beta, have similar expression patterns with some uniqueness in both types. Endocrine disrupting chemicals (EDCs) and their interactions with steroid hormone receptors like ER causes disruption of normal endocrine function. To identify the compounds that inhibit ER signaling, an ER-beta-UAS-bla GripTite cell line (Life Technologies, Madison, WI, USA) containing a beta-lactamase reporter gene under the control of an UAS response element was used to screen Tox21 10K compound library. The cytotoxicity of the Tox21 compound library against the ER-beta-bla cell line was tested in parallel by measuring the cell viability using CellTiter-Glo assay in the same wells.
Tox21 Assay Protocol Summary: ER-beta-UAS-bla HEK293T cells were dispensed at 2,000 cells/4 uL of assay medium containing 2% charcoal stripped FBS per well into black wall/clear-bottom 1536-well plates using a Multidrop Combi (ThermoFisher Scientific, Waltham, MA) dispenser. After the assay plates were incubated at a 37C and 5% CO2 for 6 hr, 23 nL of compounds dissolved in DMSO, positive controls or DMSO only was transferred to the assay plate by a Pintool station (Kalypsys, San Diego, CA), followed by addition of 1 uL (1nM as final concentration) of 17-beta-estradiol (E2) in assay medium using a Flying Reagent Dispenser (FRD, Aurora Discovery, San Diego, CA). The plates were incubated at 37C and 5% CO2 for 16 hr. Then 1 uL of LiveBLAzer B/G FRET substrate was added using a Flying Reagent Dispenser, the plates were incubated at room temperature for 2 hours, and fluorescence intensity was measured by an Envision plate reader (PerkinElmer, Shelton, CT). For cell viability readout that measures cytotoxicity, 4 uL/well of CellTiter-Glo reagent was added into the assay plates using a FRD. After 30 min incubation at room temperature, the luminescence intensity in the plates was measured using a ViewLux (PerkinElmer) plate reader.
Potency is read from the fitted curve at half-maximal effect.

Question: With CC1=C(/C=C/C(C)=C/C=C/C(C)=C/C=O)C(C)(C)CCC1 as the compound, how does the Potency read?
Answer: 30.5 µM (active)

Question: With CC1=NC(C)OC1C (stereo not given) as the compound, how does the Potency read?
Answer: inactive

Question: Which Potency does the source give for O=C1CCCc2c1cc1ccc3cccc4ccc2c1c34 here?
Answer: inactive

Question: Which Potency does the source give for CN(C/C=C/C#CC(C)(C)C)Cc1cccc2ccccc12 here?
Answer: 29.8 µM (active)

Question: Which Potency does the source give for CCCCCCC[N+](CC)(CC)CCCCc1ccc(Cl)cc1 here?
Answer: inactive

Question: Which Potency does the source give for C[n+]1cc2c3c(ccc2c2ccc4cc5c(cc4c21)OCO5)OCO3 here?
Answer: 3.66 µM (active)

Question: For CCCCCCCCCCC=O, which Potency is on record?
Answer: inactive

Question: Which Potency does the source give for CCOC(=O)/C=C(C)/C=C/C=C(C)/C=C/c1c(C)cc(OC)c(C)c1C here?
Answer: inactive

Question: With CC(C)CCCCCCCCCCCCCCC(=O)O as the compound, how does the Potency read?
Answer: inactive

Question: With O=C(OCC(COC(=O)c1ccccc1)(COC(=O)c1ccccc1)COC(=O)c1ccccc1)c1ccccc1 as the compound, how does the Potency read?
Answer: inactive

Question: With OC1(c2ccc(Cl)c(C(F)(F)F)c2)CCN(CCCC(c2ccc(F)cc2)c2ccc(F)cc2)CC1 as the compound, how does the Potency read?
Answer: 10.6 µM (active)

Question: For Oc1ccc(Cl)cc1Sc1cc(Cl)ccc1O, which Potency is on record?
Answer: 48.5 µM (active)

Question: For CN(C)C(=O)C1(N2CCCCC2)CCN(CC[C@@]2(c3ccc(Cl)c(Cl)c3)CN(C(=O)c3ccccc3)CCO2)CC1, which Potency is on record?
Answer: 28.6 µM (active)

Question: Which Potency does the source give for CCCCC(CC)CN=C(N)NC(N)=NCCCCCCN=C(N)NC(N)=NCC(CC)CCCC (stereo not given) here?
Answer: 13.3 µM (active)

Question: For Cc1cccc(CN2CCN(C(c3ccccc3)c3ccc(Cl)cc3)CC2)c1 (stereo not given), which Potency is on record?
Answer: inactive

Question: With COC(=O)C1=C(C)NC(C)=C(C(=O)OCCc2ccc(N3CCN(C(c4ccccc4)c4ccccc4)CC3)cc2)C1c1cccc([N+](=O)[O-])c1 (stereo not given) as the compound, how does the Potency read?
Answer: inactive

Question: With N=C1N=C(N)c2cc3ccccc3cc21 as the compound, how does the Potency read?
Answer: 38.6 µM (active)

Question: Which Potency does the source give for CC(C)C(C)(C)C(C)(C)C(C)(C)S here?
Answer: inactive

Question: Which Potency does the source give for OCCCCCCCCCCCCBr here?
Answer: inactive

Question: Which Potency does the source give for O=C(Oc1ccccc1)c1ccccc1C(=O)Oc1ccccc1 here?
Answer: inactive

Question: Which Potency does the source give for O=C(Nc1cccc([N+](=O)[O-])c1)c1cc2ccccc2cc1O here?
Answer: 0.77 µM (active)

Question: For O=C(c1ccc(O)cc1O)c1ccc(O)cc1O, which Potency is on record?
Answer: inactive

Question: With CCCCN1C(=O)[C@@H]([C@H](O)C2CCCCC2)NC(=O)C12CCN(Cc1ccc(Oc3ccc(C(=O)O)cc3)cc1)CC2 as the compound, how does the Potency read?
Answer: inactive

Question: For CC(C)c1ccc2c(c1)CC[C@H]1[C@](C)(CN)CCC[C@]21C, which Potency is on record?
Answer: 61.1 µM (active)

Question: Which Potency does the source give for CN1CCN(CCC(=O)N2c3ccccc3Sc3ccc(C(F)(F)F)cc32)CC1 here?
Answer: 16.8 µM (active)

Question: Which Potency does the source give for CCN(C(=O)N(CC)c1ccccc1)c1ccccc1 here?
Answer: inactive

Question: With CCc1cc(SCc2sc(-c3ccc(C(F)(F)F)cc3)nc2CN2CCN(c3ccc(OC)cc3)CC2)ccc1OCC(=O)O as the compound, how does the Potency read?
Answer: 4.33 µM (active)

Question: Which Potency does the source give for Cn1cc(C(=O)[C@@H]2CCc3nc[nH]c3C2)c2ccccc21 here?
Answer: inactive

Question: With Cc1cc(O)c2ccccc2c1O as the compound, how does the Potency read?
Answer: 23.7 µM (active)

Question: For CC(C)(C)CC(C)(C)c1ccc(O)c(Cc2ccc(Cl)cc2Cl)c1, which Potency is on record?
Answer: 29.8 µM (active)

Question: Which Potency does the source give for CCN(C(=O)c1cc(C)cc(OC[C@H](C)Nc2ccncc2)c1)C(C)C here?
Answer: inactive

Question: With CCCCc1oc2ccc(NS(C)(=O)=O)cc2c1C(=O)c1ccc(OCCCN(CCCC)CCCC)cc1 as the compound, how does the Potency read?
Answer: 10.6 µM (active)

Question: Which Potency does the source give for C[C@]12CCC(=O)C=C1CC[C@@H]1[C@@H]2[C@@H](O)C[C@@]2(C)[C@H]1CC[C@]2(O)C(=O)COC(=O)CCC(=O)O here?
Answer: inactive

Question: For CCCCCCCCCCCCCCCCCC[N+](C)(C)Cc1ccccc1, which Potency is on record?
Answer: 27.6 µM (active)

Question: With O=c1[nH]cnc2nc[nH]c12 as the compound, how does the Potency read?
Answer: inactive

Question: For C1CCCC1, which Potency is on record?
Answer: inactive

Question: With CCCCCCCCCOC(=O)c1ccc(O)cc1 as the compound, how does the Potency read?
Answer: 53.7 µM (active)

Question: With CCc1cc(Cc2cc(CC)c(N)c(CC)c2)cc(CC)c1N as the compound, how does the Potency read?
Answer: 48.6 µM (active)

Question: Which Potency does the source give for c1cc(C(c2ccc(OCC3CO3)cc2)c2ccc(OCC3CO3)cc2)ccc1OCC1CO1 (stereo not given) here?
Answer: inactive

Question: With CC(=O)SC[C@@H](Cc1ccccc1)C(=O)NCC(=O)OCc1ccccc1 as the compound, how does the Potency read?
Answer: inactive
